Screening results: PubChem BioAssay, National Center for Advancing Translational Sciences (NCATS)
An excerpt weighted towards active compounds, which were near 10% of everything screened.
CCT chaperon mod: High-Throughput Screening for Modulators of Cytosolic Chaperonin Activity; purified chaperonin ATPase assay, HTRF ADP detection, 30 min; activity change, % (no concentration beside the values), hits read low; 0.3% of 360,000 active; in the data active = activity change below about -30%
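We incubate TRiC, 40 or 20 nM final, with library compounds at 76 uM and 10 uM ATP for 30 min at 37 °C. ADP formed is detected with Transcreener HTRF reagents after 30 min at room temperature.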
G9a block: qHTS Assay for Inhibitors of Histone Lysine Methyltransferase G9a; 8.8% of 350,000 active; G9a H3K9 monomethylation, AlphaScreen, 2 h; Potency, µM (doses to about 102 µM), most hits filed as inhibitors; Histone-lysine N-methyltransferase EHMT2 (Homo sapiens), Q96KQ7; AID 504332, 2011; also: nearly all actives have a fitted effect of over 75% in size
Target sequence (Q96KQ7 913-1193 limits assumed): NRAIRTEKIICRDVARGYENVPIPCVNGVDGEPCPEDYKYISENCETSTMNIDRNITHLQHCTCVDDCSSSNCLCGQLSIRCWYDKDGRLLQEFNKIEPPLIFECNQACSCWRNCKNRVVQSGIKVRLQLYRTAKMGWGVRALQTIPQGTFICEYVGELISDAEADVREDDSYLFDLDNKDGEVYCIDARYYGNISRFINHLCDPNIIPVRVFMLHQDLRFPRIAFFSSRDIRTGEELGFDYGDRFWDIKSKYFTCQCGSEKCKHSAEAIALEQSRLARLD
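Methyltransferase reactions run at room temperature for 2 h (20 nM enzyme, 500 nM biotin-H3K9 peptide, 20 uM SAM) after a 15 min compound preincubation; product detected by AlphaScreen beads and anti-H3K9me1 antibody.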
VDR inhibitor: Inhibitors of the vitamin D receptor (VDR): qHTS; VDR-SRC2-3 peptide fluorescence polarization, 2 h; Potency, µM, most hits filed as inhibitors; 0.93% of 400,000 active
Target sequence (P11473 whole entry, looked up): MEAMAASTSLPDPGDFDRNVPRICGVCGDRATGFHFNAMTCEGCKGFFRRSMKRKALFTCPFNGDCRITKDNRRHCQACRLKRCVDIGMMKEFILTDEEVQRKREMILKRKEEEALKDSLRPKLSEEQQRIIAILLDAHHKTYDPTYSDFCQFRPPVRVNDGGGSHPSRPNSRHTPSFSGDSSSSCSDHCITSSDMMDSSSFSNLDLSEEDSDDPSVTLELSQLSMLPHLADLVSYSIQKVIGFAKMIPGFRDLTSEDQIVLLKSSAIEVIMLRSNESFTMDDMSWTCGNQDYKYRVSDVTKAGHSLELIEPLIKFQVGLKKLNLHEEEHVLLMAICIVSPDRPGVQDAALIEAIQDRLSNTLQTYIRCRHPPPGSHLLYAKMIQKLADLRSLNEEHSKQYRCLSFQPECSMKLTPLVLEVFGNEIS
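Signal is fluorescence polarization, reporting how far test compounds block the interaction of VDR with the SRC2-3 coregulator peptide after a 2 h room-temperature incubation.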
MmCpn inh: Inhibitors of TCP-1 ring complex (TRiC) of Methanococcus maripaludis (MmCpn): qHTS. purified Mm-Cpn ATPase, ADP Transcreener TR-FRET. 0.031% of 330,000 active. Potency, µM (doses to about 76.9 µM), most hits filed as inhibitors. Chaperonin Mm-Cpn (Methanococcus maripaludis); also: nearly all actives have a fitted effect of over 80% in size
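Measured: ADP formation by purified Mm-CPN. Conditions: 25 nM protein, 10 uM ATP, Tris pH 7.4 with Mg2+, K+ and DTT, 37°C for 30 min. Detection: Transcreener HTRF after 30 min at room temperature.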
Sfp inh: qHTS Assay for Inhibitors of Bacillus subtilis Sfp phosphopantetheinyl transferase (PPTase); Potency, µM, most hits filed as inhibitors; AID 1490, 2009; 4'-phosphopantetheinyl transferase ffp (Bacillus subtilis), Q9F4F7; Biochemical Sfp PPTase activity, qHTS; 3.5% of 310,000 active;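 also: the enzyme is Sfp with the accession as filed and its product quenches rhodamine fluorescence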
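Compounds were incubated with enzyme (final 15 nM) for 15 min at room temperature before substrate addition started the reaction. Fluorescence at 525 nm excitation, 598 nm emission was recorded immediately and after 30 minutes.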
PLK1 PBD inh: qHTS for Inhibitors of PLK1-PDB (polo-like kinase 1 - polo-box domain): Primary Screen; Serine/threonine-protein kinase PLK1 (Homo sapiens), P53350; Potency, µM, actives largely listed as inhibitors; 2.8% of 360,000 active; Plk1 PBD binding of FITC phosphopeptide, fluorescence polarization; also: series mostly up to about 57 µM; nearly all actives have a fitted effect of over 65% in size
Numbers stand for hits; . = inactive; ? = inconclusive; / = no result shown; ! = repeats disagree; [ ] = remark or other dose. Unless noted, calls follow the shape of the dose curve; as a rule, active = well fitted curve in the direction sought with a large enough effect; inconclusive = small, poorly fitted or top-dose-only effect, or another doubt; inactive = no such curve, though single readings can be large; an effect the other way counts as inactive or inconclusive.

SMILES | CCT chaperon mod | G9a block | VDR inhibitor | MmCpn inh | Sfp inh | PLK1 PBD inh
CCOc1ccc(-c2nc(C#N)c(N3CCN(CC)CC3)o2)cc1 | . | 50µM | . | . | . | .
COc1ccc(Cn2nnnc2C(c2ccc(N(C)C)cc2)N2CCC(C(N)=O)CC2)cc1 (configuration not stated) | . | 13µM | . | . | . | .
CCc1nc(C)cn1S(=O)(=O)c1cc(Br)c(C)cc1OC | . | ? | . | . | . | .
CCOC(=O)N1CCc2c(sc(NCc3ccc(OCC)cc3)c2C(=O)Nc2ccc(OC)cc2OC)C1 | / | 7.94µM | . | / | / | /
O=C(O)c1c2c(nc3ccccc13)/C(=C/c1ccc(O)cc1)CC2 | . | 22µM | . | . | . | 19µM
O=C(NN=C1c2ccccc2-c2ccccc21)c1ccccc1Br | . | . | . | . | ? | .
Cc1cc[n+](-c2[nH]c(=O)sc2/C=N/NC([S-])=Nc2ccccc2)cc1C | . | 32µM | . | . | . | ?
CCOC(=O)c1ccc(NC(=O)c2c(NCc3sccc3C)sc3c2CCCCC3)cc1 | / | 8.91µM | ? | / | / | /
Nc1ccc(N2CCOCC2)c(S(=O)(=O)Nc2ccccc2Cl)c1 | . | / | . | . | / | .
O=C(CCSC1=NCCCN1)c1ccc(F)cc1 | . | / | 70.8µM | / | / | ?
S=C1Nc2ccccc2CS1 | . | / | / | / | / | .
CCC(C)c1ccc(NC(=O)N2CCN(C(=O)C3CCCO3)CC2)cc1 (configuration not stated) | . | / | . | . | . | .
O=C(CN1CCCC1)Nc1cc(F)ccc1F | . | . | . | . | . | .
COc1ccc(Br)cc1CNc1ccccc1 | . | 22µM | . | . | ? | .
COc1ccc(NC(=O)CN(C)C(=O)c2ccc(N3CCOCC3)c([N+](=O)[O-])c2)cc1 | . | . | . | . | / | .
CC(C)c1cc(C(=O)Nc2sc3c(c2C#N)CCC3)no1 | . | ? | . | . | ? | 23.8µM
COc1ccc(C)cc1NS(=O)(=O)c1cnc(N)nc1 | / | . | . | / | / | /
CCOC(=O)C1/C(=N\O)CC(C)(O)C(C(=O)OCC)C1c1ccc(N(C)C)cc1 (configuration not stated) | . | 18µM | . | . | 50µM | .
O=c1c(CCc2ccccc2)nc2cnc(N3CCOCC3)nc2n1Cc1ccc(F)cc1 | / | .[12.7 µM] | . | / | . | /
C[C@@](N)(C(=O)O)c1ccc(P(=O)(O)O)cc1 | / | / | . | / | . | /
COc1cccc(NC(=O)Cn2c(=O)oc3ccccc32)c1 | . | .[12.7 µM] | . | . | . | .
Cc1cc(NS(=O)(=O)c2ccc(NC(=O)c3cnc4scc(C)n4c3=O)cc2)nc(C)n1 | . | ? | . | . | . | .
COc1ccc(C2=CC3=C(Br)C(=O)C(C)(OC(=O)c4cccs4)C(=O)C3=CO2)cc1 (configuration not stated) | . | / | . | / | . | 8.4µM
CN1CCN(CCC(=O)Nc2ccc(C3CCCC3)cc2)CC1 | . | 31.6µM | . | . | . | .
COc1ccc(CN2CCN(C)CC2)cc1OCc1ccccc1 | . | ? | . | . | . | .
SMILES | CCT chaperon mod | G9a block | VDR inhibitor | MmCpn inh | Sfp inh | PLK1 PBD inh
CN(C)CCN(C(=O)C1CCN(S(=O)(=O)c2cccs2)CC1)c1nc2c(F)cccc2s1 | . | ? | . | . | / | .
CC1=C(C(=O)OC(C)C)C(c2ccc(Cl)cc2)n2c(sc(=Cc3ccc(OCC(=O)O)cc3)c2=O)=N1 (configuration not stated) | . | / | / | / | / | .
O=C(/C=C/c1ccccc1)Nc1scc(-c2ccccc2)c1C(=O)O | . | / | . | . | . | .
CO/N=C/c1ccc(N2CCN(C(=O)c3cccc(C(F)(F)F)c3)CC2)c([N+](=O)[O-])c1 | . | ? | . | . | . | .
Cc1c(N(C)C)nc2ccccc2c1N | . | ? | . | . | . | .
COc1ccc(-c2cc(=O)n(-c3nc4ccccc4[nH]3)[nH]2)cc1 | . | 79µM | . | . | . | .
O=C(Cc1ccccc1)N1CCN(c2ccc([N+](=O)[O-])cc2)CC1 | . | . | . | . | . | .
COc1ccccc1OCc1nc(C#N)c(NCc2ccc(C)cc2)o1 | / | 11.2µM | . | / | / | /
CC1Cc2cc(/C(O)=C3/C(=O)C(=O)N(Cc4ccco4)C3c3cccs3)ccc2O1 (configuration not stated) | . | .[12.7 µM] | . | . | 28µM | .
Nn1c(SC/C=C/c2ccccc2)nnc1-c1ccccn1 | . | 28.2µM | . | . | . | .
CC1(c2ccc(Cl)cc2)NC(=O)N(CC(=O)NCCC2=CCCCC2)C1=O (configuration not stated) | . | 0.891µM | . | . | / | .
Cc1cccc(-c2cc(=O)c3cc(Br)ccc3o2)c1 | / | / | . | / | 79µM | /
COc1ccccc1Cn1c(CNS(=O)(=O)c2cccc([N+](=O)[O-])c2)nc2cccnc21 | / | . | . | / | / | /
Cc1cccc(C)c1NC(=O)CCS(=O)(=O)c1ccc2c(c1)CC(C)N2C(=O)C1CC1 (configuration not stated) | / | . | . | / | / | /
CCCSc1nc2c([nH]1)c(=O)n(C)c(=S)n2C | . | / | . | / | / | .
O=C(N/N=C/C(Cl)=C/c1ccccc1)c1ccccc1F | . | 32µM | . | . | . | .
CCC(Sc1nncn2c1cc1oc(C)cc12)C(=O)Nc1ccc(F)cc1 (configuration not stated) | / | ? | . | / | / | /
COc1ccccc1-c1ccc2ncnc(NCCNC(C)=O)c2c1 | / | .[0.501 µM] | ? | / | . | /
Cn1c2ccccc2c2cc(/C=N/NC(=O)c3cc(O)cc(O)c3)ccc21 | . | 50µM | . | . | . | .
CCC(=O)O[C@@H]1[C@H](C)O[C@H](O[C@H]2[C@@H](N(C)C)[C@H](O)[C@@H](O[C@@H]3[C@@H](CC=O)C[C@@H](C)[C@@H](O)/C=C\C=C/C[C@@H](C)OC(=O)C[C@@H](OC(=O)CC)[C@H]3OC)O[C@H]2C)C[C@]1(C)O | / | .[21.5 µM] | . | / | . | /
[N-]=[N+]=CC(=O)c1ccnc(C(=O)C=[N+]=[N-])c1 | . | ? | . | . | . | 27µM
COc1ccc(N2CCN(C(=O)CCn3c(=O)[nH]c4cc(OC)c(OC)cc4c3=O)CC2)cc1 | / | . | . | / | / | /
O=[N+]([O-])O[C@H]1CO[C@H]2[C@@H]1OC[C@H]2O | / | . | . | / | . | /
O=C(Nc1ccc([N+](=O)[O-])cc1)c1ccccc1F | . | . | . | . | . | ?
COc1ccc(OCC(=O)NC(=S)NNC(=O)COc2ccc(Br)cc2Cl)cc1 | . | 1.6µM | ? | . | 22µM | 24µM
O=C1C=C(C2OC(CO)C(O)C2O)C(=O)N1 (configuration not stated) | . | / | 40µM | / | / | ?
